Only a selection was taken, and hits are over-represented in it overall.
NPR1 activator: GC-A stimulated cGMP production enhancers – HEK293 GC-A cells, cGMP TR-FRET, EC30 ANP, primary screen; 0% at EC30 ANP, 100% saturating ANP; 370,000 compounds, 0.14% hits; AID 1671463, 2021; activation, % at 10 µM; Atrial natriuretic peptide receptor 1 (Homo sapiens), P16066; in the data active means activation above about 40%
ALR inh: inhibitors of human ALR sulfhydryl oxidase, primary screen, biochemical, H2O2 detection, HRP-luminol luminescence, single point; AID 485317, 2010; purified ALR, DTT oxidation; FAD-linked sulfhydryl oxidase ALR (Homo sapiens), P55789; inhibition, % (no concentration beside the values); 290,000 compounds, 3.8% hits;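 active means mean replicate inhibition above about 79%, with every replicate also reaching it, limit read from the data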
HDAC3 inh: HDAC3 deacetylase inhibitors, primary screen, biochemical, fluorescence, cell-free homogeneous. recombinant HDAC3, fluorogenic peptide/trypsin coupled. inhibition, % at 8.3 µM. 320,000 compounds, 0.15% hits; in the data active means inhibition above about 26%, passing the limit was not always enough
Target sequence (O15379 whole entry, looked up): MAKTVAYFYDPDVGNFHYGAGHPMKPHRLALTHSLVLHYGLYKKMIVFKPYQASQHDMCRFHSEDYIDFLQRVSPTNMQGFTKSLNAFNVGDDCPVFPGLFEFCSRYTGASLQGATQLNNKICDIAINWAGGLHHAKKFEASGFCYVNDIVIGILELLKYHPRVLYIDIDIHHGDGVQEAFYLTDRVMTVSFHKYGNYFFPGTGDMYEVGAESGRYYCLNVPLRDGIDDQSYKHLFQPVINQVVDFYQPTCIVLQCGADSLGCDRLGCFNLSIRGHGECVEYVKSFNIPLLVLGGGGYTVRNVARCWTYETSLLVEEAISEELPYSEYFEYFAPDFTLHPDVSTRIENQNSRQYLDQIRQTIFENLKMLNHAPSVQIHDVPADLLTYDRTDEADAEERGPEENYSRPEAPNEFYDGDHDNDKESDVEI
NPR2 activator: human GC-B receptor activators, primary screen, HEK293 GC-B cells, cGMP TR-FRET, EC30 CNP; 0% at EC30 CNP, 100% saturating CNP; 370,000 compounds, 0.11% hits; AID 1920062, 2024; activation, % at 10 µM;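 active means activation at 10 µM reaching about 35% in either raw or pattern-adjusted values, limit read from the data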
The depositor's hits bear a star; ? = inconclusive; nt = no result given.

SMILES | NPR1 activator | ALR inh | HDAC3 inh | NPR2 activator
CCOC(=O)c1c(-n2cccc2)sc2c1CCCC2=O | 2 | nt | nt | -5
COC(=O)C1CSC(C(=O)OC)N1C(=O)CN1CCN(c2ccccc2)CC1 (centres undefined) | 6 | 91* | 0 | 7
CC(NC(=O)/C(C#N)=C/c1ccc(OCC(=O)O)cc1)c1ccccc1 (centres undefined) | -1 | 6 | 2 | 3
COc1cccc(-c2ccc(NC(=O)C3CCCN(Cc4nccn4C)C3)cc2)c1 (centres undefined) | -2 | -4 | -2 | -6
O=C(CN1CCCc2ccccc21)N/N=C/c1ccc(O)cc1O | -3 | 98* | 0 | -1
O=C(Nc1ccccc1Cl)Oc1ccc(-c2ccccc2)cc1 | 13 | 58 | 1 | -4
CCc1ccc(-c2nc(CSCC(=O)NC3CC3)c(C)o2)cc1 | 1 | 70 | -1 | 1
COc1cc(N=Cc2c(CO)cnc(C)c2O)cc(OC)c1OC | 0 | 99* | -4 | 2
Cc1ccc(N(CC2=NCCN2)c2cccc(O)c2)cc1 | -2 | 98* | -1 | -6
CCOc1cc(/C=C2/NC(=O)N(CC(=O)Nc3cccc(C)c3)C2=O)ccc1O | -1 | 32 | ? | -2
COc1ccc(-c2c(C)oc3cc(O)cc(O)c3c2=O)cc1OC | 0 | nt | 1 | 4
CCn1c(=O)[nH]c2cc(C(=O)Nc3cc(C)cc(C)c3)ccc2c1=O | 5 | nt | 0 | 1
Oc1ccc(Nc2ccccc2F)c2cccnc12 | 2 | nt | nt | 1
Cc1nc(SCc2cccnc2)[nH]c(=O)c1C | nt | 99* | -12 | nt
CCC(C)c1c(O)nc(SCC(=O)N2CCCCC2)[nH]c1=O (centres undefined) | 2 | 11 | 3 | 8
O=C(/C=C/c1ccc(Cl)cc1Cl)OCC(=O)N1CCCC1 | 41* | nt | -4 | -3
N#CCC(=O)Nc1ccc(C(=O)OCC(=O)N2CCN(C(=O)c3ccco3)CC2)cc1 | 3 | 100* | -2 | 5
COc1cc(/C=C2/C(=N)N3N=C(CC(=O)N4CCOCC4)SC3=NC2=O)ccc1OCc1ccc(F)cc1 | -9 | 5 | 1 | 0
S=c1[nH]nc(-c2cnccn2)n1-c1ccccc1 | 10 | 39 | 18 | 2
Cc1ccc(C(=O)Nn2cnnc2)cc1Cl | 4 | 81* | 3 | 8
O=C1CCC/C(=N/NC(=O)c2ccc(NS(=O)(=O)c3cccs3)cc2)C1 | 0 | 82* | 0 | -5
COc1ccc(C(=O)O/N=C(/c2ccccc2)c2ccncc2)cc1 | -13 | -2 | 44* | -2
O=C1c2ccccc2NC(c2ccc(O)c(O)c2)N1c1ccccc1Cl (centres undefined) | -1 | 100* | -4 | -2
N#C/C(=C\c1ccc(O)c(O)c1)C(=O)Nc1ccccc1 | -1 | 99* | 6 | -8
COc1cc(NC(=O)c2[nH]c(C)c(C(C)=O)c2C)c(OC)cc1Cl | 6 | nt | nt | 5
SMILES | NPR1 activator | ALR inh | HDAC3 inh | NPR2 activator
Nc1[nH]c(C(=O)c2ccccc2)c(-c2ccc3ccccc3c2)c1C(=O)NCc1ccc(F)cc1 | -4 | nt | nt | 7
O=c1cc(CN2CCN(Cc3ccccc3)CC2)c2ccc(O)c(O)c2o1 | -5 | 100* | 0 | -5
COc1ccc(S(=O)(=O)Nc2cc(C(C)C)c(O)cc2C)cc1 | -10 | ? | 6 | 0
Cc1cccc(NCc2nc(-c3ccccc3)no2)c1 | 2 | 91* | -2 | 4
Oc1ccc(-c2nc3cnccn3c2Nc2ccc3c(c2)OCCO3)cc1 | 41* | 99* | 8 | 29
Cn1c(=O)c2c(nc3n2CC(O)CN3c2ccc(O)cc2)n(C)c1=O (centres undefined) | 1 | 99* | 2 | 5
O=c1n(Cc2ccc(Cl)cc2)c2sc3c(c2c2ncnn12)CCCC3 | 34 | -32 | 2 | 49*
Cc1c(N=C/C=C2/N(C)c3ccccc3C2(C)C)c(=O)n(-c2ccccc2)n1C | 1 | 99* | -2 | -6
O=C(CSc1nc2ccccc2[nH]1)Nc1ccc2[nH]c(=O)[nH]c2c1 | 7 | 98* | 11 | 6
O=S(=O)(Nc1ccc(O)c(Sc2nc3ccccc3s2)c1)c1ccc(F)cc1 | 3 | ? | 5 | 5
Cc1cc(C)cc(NC(=O)C2CCCN(S(=O)(=O)c3cnc[nH]3)C2)c1 (centres undefined) | 0 | 42 | 2 | -2
CCCCOC(=O)Nc1ccc(N2CCCCC2)cc1 | -2 | 78* | -2 | -3
CCOc1ccc(N2C(=O)CC(Sc3n[nH]c(-c4ccccc4)n3)C2=O)cc1 (centres undefined) | 3 | 99* | -7 | -1
CC(=O)Nc1ccc(C=NNc2ccc([N+](=O)[O-])cc2S(=O)(=O)Nc2ccccc2C(=O)O)cc1 | -1 | 65 | 6 | 0
CC(C)(C)c1ccc(C(=O)NNC(=O)CNC(=O)c2cccs2)cc1 | -2 | -3 | 3 | 2
O=C(c1cccc2ccccc12)n1nnc2ccccc21 | nt | 94* | 11 | nt
OC(COCc1ccccc1)CN1CCN(c2ccccc2)CC1 (centres undefined) | 5 | 82* | -3 | 2
CCOC(=O)c1oc2c(O)c(O)ccc2c(=O)c1-c1nncn1-c1ccccc1 | 3 | nt | 4 | 6
CCc1ccc(NC(=O)COC(=O)CCc2nc3cc(S(=O)(=O)N(CC)CC)ccc3n2C)cc1 | -3 | 99* | -8 | -10
Cc1ccc(S(=O)(=O)Nc2c(C)[nH]c(=O)[nH]c2=O)cc1C | 0 | nt | -2 | -1
Cc1ccc(NC(=O)COC(=O)c2ccc(-n3cccn3)cc2)cc1C | 1 | nt | nt | -3
CSc1ccccc1OCc1cc(C(=O)N(C)CC2COCCO2)no1 (centres undefined) | 3 | -1 | nt | 1
COc1cc(/C=N/N2CCN(Cc3ccc(Cl)cc3)CC2)cc(Br)c1O | -6 | 91* | 9 | -1
COc1ccc(C(=O)NC2CCCCCC2)cc1OC1CCN(C(C)=O)CC1 | -2 | 93* | -2 | 0
CC1CCCN(S(=O)(=O)c2ccc(NC(=O)C3CCN(C(=O)c4ccco4)CC3)cc2)C1 (centres undefined) | -6 | 1 | 2 | -5
COc1cc(/C=C2\SC(=S)N(NC(=O)c3cccc(O)c3)C2=O)ccc1O | -4 | 95* | 6 | -2
CCOC(=O)C(C)Sc1ncnc2c1nnn2-c1ccc(F)cc1 (centres undefined) | 0 | 96* | 2 | -10
